Experimental data as given in ChEMBL document CHEMBL4888484, “Replenishing the malaria drug discovery pipeline: Screening and hit evaluation of the MMV Hit Generation Library 1 (HGL1) against asexual blood stage Plasmodium falciparum ,using a nano luciferase reporter read-out” (2022).
Screen size: about 4,800 compounds; about 410 (8.5%) showed an effect of 50% or more. The full list was thinned out, with strong results kept by preference.

tested on: Plasmodium falciparum; assay: Confirmatory screen in NF54 pLDH assay, in single point, at 2uM, 72h; type: functional, Erythrocyte; conditions: timepoint 72 hour

Row | Compound | % Inhibition [%]
1 | O=C(Nc1ccc2c(c1)c1cc(Br)ccc1n2Cc1ccccc1)c1ccccc1 | 6
2 | CCOc1ccc(C2C(C(=O)O)CCC(=O)N2C2CCCCC2)cc1 (configuration not stated) | 10
3 | COc1cccc(S(=O)(=O)N2CCC(OCCOCc3ccccc3)CC2)c1 | 10
4 | Cc1ccc(C(=O)Nc2cc3c4c(c2)C2CCCC2CN4CC2CCCC32)cc1 (configuration not stated) | 54
5 | Cc1cccc(NC(=O)CC(C)(C)CC(=O)O)c1C | 13
6 | O=C1c2ccccc2C(=O)N1Cc1cnn(CC(F)F)c1 | 12
7 | Cc1c(NC(=O)c2ccc(-c3cccc(F)c3)o2)cccc1-c1nc2ncccc2o1 | -2
8 | O=C1[C@@H]2C[C@@H](CN2C(=O)c2cncnc2)Oc2ccccc2N1Cc1cccnc1 | 6
9 | Cc1c(CN(C)C(=O)Cn2ncc(Br)c2C)cnn1C | 4
10 | Cc1ccc(CNc2ccc(S(C)(=O)=O)cc2)c(=O)n1C | -9
11 | O=C(O)CCCC(=O)NCCc1ccc(Cl)cc1 | -19
12 | Cc1c(F)cccc1NC(=O)N1CCN(C2=CC3=N[C@@H](C)CN3C=N2)CC1 | 54
13 | O=C(NCCc1ccc(O)cc1)c1ccc2n[nH]c(=O)n2c1 | -20
14 | O=C(CNC(=O)c1ccc(C(F)(F)F)cc1)Nc1cnc2c(c1)COCC2 | 4
15 | Cc1ccc(N2CCN(S(=O)(=O)c3ccccc3)[C@@H](C)C2=O)cc1F | -11
16 | CCOC(=O)c1nc[nH]c1-n1nc(C)cc1C | 7
17 | O=C(COc1ccccc1)Nc1ccc2c(c1)C(O)=Nc1cccnc1O2 | 64
18 | CC(C)NC(=O)N1C[C@H]2CCCC(=O)N(Cc3cccc(F)c3)[C@H]2C1 | 8
19 | CN1CCC[C@H](c2nnc3sc(-c4ccc(OCc5ccccc5)cc4)nn23)C1 | 8
20 | Cc1c(-c2nn(-c3nc(C4CC4)cc(C(F)(F)F)n3)c(-c3cnn(C)c3C)c2Cl)cnn1C | 14
21 | CCc1cc(O)nc(CN2CCCC2C(O)C(F)(F)F)n1 (configuration not stated) | -4
22 | COc1ccc(-c2nccn3cc(C(=O)N4CCCCCC4)nc23)cc1 | 4
23 | COc1ccc(CCNC(=O)c2cc3c(=O)[nH]c(C)cn3n2)cc1OC | 8
24 | CN(C)CCNCc1ccc(Cl)c(Cl)c1 | -14
25 | Cc1ccc(-c2nc3ncccn3c2Nc2ccc3c(c2)OCCO3)o1 | -4
26 | C=CCNC(=NC)NC1CCN(c2cc(OC)cc(OC)c2)CC1 | 7

Row | Compound | % Inhibition [%]
27 | Cc1noc(OCCc2ccccc2)n1 | 11
28 | CCN(CC)CC(O)COc1c(Br)cc(C(C)(C)c2cc(Br)c(OCC(O)CN(CC)CC)c(Br)c2)cc1Br (configuration not stated) | 99
29 | Cc1cc2c(cc1C)N(CC(=O)Nc1ccc(C(F)(F)F)cc1)C(=O)CC(c1cccs1)=N2 | -23
30 | O=S1(=O)N=C(NC[C@@H](O)Cc2ccccc2)c2ccccc21 | 7
31 | c1ncc(N2CCN3CCC[C@H]3C2)nc1OCC1CCCC1 | -16
32 | C[C@@H](C(=O)Nc1ncc[nH]1)c1ccc2c(c1)[nH]c1ccc(Cl)cc12 | 16
33 | Cc1cc(-n2c(C)cc(C(=O)Cn3c(C(F)(F)F)ccc(C(N)=O)c3=O)c2C)no1 | 23
34 | COc1ccc(Nc2nnc(/C=C/c3ccccc3)c(=O)n2N)cc1 | 16
35 | Clc1cccc(-c2c[nH]c([C@@H]3COCCN3C3CCOCC3)n2)c1 | -16
36 | FC(F)(F)c1nnc(NCc2cncs2)s1 | -7
37 | O=C(NCC1CCCCC1)c1cn[nH]c1-c1ccccc1 | 6
38 | NC(=O)COCC(=O)Nc1ccccc1 | -9
39 | COc1cc(C=C(C(=O)Nc2ccccc2F)C(=O)Nc2ccccc2F)ccc1OCC(=O)Nc1cccc(C(F)(F)F)c1 | -18
40 | O=C(N[C@H](c1ccccc1)C1CC1)C(c1ccccc1)c1ccccc1 | 11
41 | CN(C(=O)C1CC=CC1)c1ccc(NC(=O)C2CC=CC2)cc1Cl | -13
42 | O=C(CC1COCCN1C(=O)C1CCc2ccccc21)c1ccco1 (configuration not stated) | -17
43 | NC(=O)c1nnn2c1C(=O)N[C@H](c1ccc(Cl)cc1)C2 | -13
44 | COc1ccc(CC(=O)NCc2nnc3n2CCC3)cc1 | 9
45 | O=C(Nc1nncs1)c1cccc(C(=O)Nc2nncs2)n1 | 64
46 | O=C1C[C@@H](C(=O)N2CCC3(CCCCC3)C2)CCN1 | 10
47 | COc1cc2c(cc1Cl)-n1cccc1C1(CCNCC1)N2 | -15
48 | O=C(O)c1cc(C=Cc2ccc3ncccc3c2)ncn1 | 11
49 | Cn1ccc(C(=O)Nc2ccc(-c3ccccc3)cn2)cc1=O | -11
50 | COc1ccc(NC(=O)N2C[C@@H]3C[C@H](NS(=O)(=O)c4ccccc4)[C@H]2C3)c(C)c1 | 3
51 | COc1ccc(OC)c(CCNC(=O)Cn2ccc3cc(S(=O)(=O)N4CCCC4)ccc32)c1 | 11
52 | Cc1cccc2sc(N3CCC[C@H](CNS(N)(=O)=O)C3)nc12 | 9

Row | Compound | % Inhibition [%]
53 | Cc1cnc(CC[C@H]2CCCN2C(=O)CCn2ccnc2)n1C | 7
54 | CC(C)(C)OC(=O)N1CCC(c2c(C(=O)Nc3ccc(Cl)cc3Cl)cnn2-c2cccc(F)c2)CC1 | -3
55 | CC1CC(NC(=O)NC2CS(=O)(=O)c3ccccc32)C(=O)N1c1ccccc1 (configuration not stated) | -1
56 | N#Cc1nccnc1NCCCCN1C(=O)c2ccccc2C1=O | -14
57 | Cc1nn(C)c(C)c1CCCN[C@@H](C)c1cccc(O)c1 | 4
58 | CC1(C)CCC(Nc2ccc(C(N)=O)nn2)CC1 | 92
59 | Cc1ccc(NC(=O)C2C3NC(=O)N(c4ccccc4)C2(C)Oc2ccc(C)cc23)c(C)c1 (configuration not stated) | -9
60 | Cc1ccc(S(=O)(=O)CC(=O)NC(C)(C)C)cc1 | 5
61 | C[C@H]1C[C@@H](O)CCN1C(=O)c1cccc2sc(C(F)(F)F)nc12 | 3
62 | COc1nc(-c2cccc(C(=O)N3C[C@@H]4CC[C@H](C3)C(=O)N4)c2)ncc1F | 85
63 | CC(=O)c1cccc(NC(=O)[C@@]23CCC(=O)N2c2ccccc2C(=O)N3C)c1 | 88
64 | C[C@H](NC(=O)c1cc(-c2ccc(F)cc2)ns1)c1ccccn1 | 9
65 | c1cc(CN2CCN(C3CCCCCC3)CC2)ccn1 | -17
66 | CC(=O)c1ccc(C(C)(C)C)cc1NC(=O)C(C)C | 8
67 | CCCCCn1c(NCc2cc(Cl)ccc2O)nc2ccccc21 | 21
68 | COc1ccccc1-n1c(=O)[nH]c2nc(N3CCN(c4ccccn4)CC3)ncc2c1=O | 3
69 | Cc1nc(C(=O)Nc2[nH]c(=O)ncc2F)c(-c2ccccc2)o1 | 70
70 | Cc1cnccc1NCCNC1CCN(c2ccc3c(c2)CCC3)CC1 | 77
71 | Cc1cc(C)c(NC(=O)CN(C)C(=O)NCc2ccco2)c(C)c1 | -8
72 | Cc1cc(NC(=O)Cn2c(=O)n(CCc3ccccc3)c(=O)c3ccccc32)no1 | 13
73 | COc1ccc(CNC(=O)Nc2ccc3c(c2)N(C(=O)c2ccccc2)CCC3)cc1OC | 11
74 | COc1cc(NC(=O)c2cc(-c3cccc4ccccc34)[nH]n2)cc(OC)c1OC | 10
75 | COc1cc(C(=O)Nc2ccc3sc(NC(=O)c4cc(OC)c(OC)c(OC)c4)nc3n2)cc(OC)c1OC | 67
76 | CC(C)CC[C@@H](CCNC1CCN(C)CC1)c1ccc(Cl)cc1 | 83
77 | CC(C)c1cccc(Nc2nc3ccncc3n(C(C)C)c2=O)c1 | 94
78 | CS(=O)(=O)N1CC[C@H](CC(=O)N2CCN(c3ccc(F)cc3)CC2)C1 | -21

Row | Compound | % Inhibition [%]
79 | CC(=O)N(Cc1ccccc1)c1ccc2c(c1)nc(Cn1nc(C)cc1C)n2C | 5
80 | COc1cccc(-c2cc(C(=O)Nc3ccc(F)c(Cl)c3)c3c(C)nn(C)c3n2)c1 | 4
81 | CCc1cccc(NC(=O)N2CCC3(CC2)C(=O)N(CC(=O)Nc2ccc(F)cc2)CN3c2ccccc2)c1 | 30
82 | COc1ccc(NC(=O)[C@@H](c2cc(OC)c(OC)c(OC)c2)N(Cc2ccccc2)C(=O)Cn2nnc3ccccc32)cc1 | -15
83 | O=C1c2cc3ccccc3n2C[C@](C(=O)NC2CCCCCCC2)(c2ccccc2)N1Cc1cccc(Cl)c1 | -5
84 | CCC(CC)C(=O)c1c[nH]c(C(N)=O)c1 | -17
85 | CN(Cc1ccc(F)cc1Cl)[C@H]1CCc2nnc(C3CCOCC3)n2CC1 | -4
86 | O=C1c2ccccc2C(=O)N1CCc1csc(Cn2cncn2)n1 | 10
87 | C[C@H]1CS(=O)(=O)N(c2ccc(C(=O)Nc3ccccc3Oc3ccccc3)c(Cl)c2)C1=O | -3
88 | CN(C)c1cccc(C(=O)N2CCN(c3ncc(F)cn3)C(=O)C2)c1 | 10
89 | CCOc1ccc(CNC(=O)c2sccc2NC(=O)c2cnccn2)cc1 | -15
90 | C=CCN(CC=C)S(=O)(=O)c1ccc(S(=O)(=O)NC)cc1 | -10
91 | Cc1nc(CN2C(=O)C(=O)c3cc(Br)ccc32)cs1 | 9
92 | Nc1nc(Cc2ccccc2)c(Br)c(=O)[nH]1 | 5
93 | Cc1ccc(Nc2c(-c3cc4ccccc4cc3O)nc3ncccn23)cc1 | 6
94 | C[C@H]1CN(Cc2ccccc2)CC2(CCN(C(=O)N(C)C)CC2)O1 | 10
95 | Cc1sc(NC(N)=O)nc1Cc1ccccc1 | 10
96 | Fc1ccc(COc2cccc(CNCCN3CCOCC3)c2)cc1 | -3
97 | CC(C)c1ccc(S(=O)(=O)Nc2ccc3nc(NC(=O)c4ccccc4)sc3c2)cc1 | 6
98 | NC(=O)C(NC(=O)c1cccc(Cl)c1)C(N)=O | 85
99 | Cc1nn(C(C)(C)C)c2nc(C3CC3)cc(C(=O)N(C)c3ccccc3)c12 | 87
100 | Cc1onc(C(=O)NCc2cnn(C)c2C)c1COc1cccc(C(F)(F)F)c1 | -4
101 | CC1C(Cc2ccccc2)CCN1C(=O)c1cnc(C(F)(F)F)nc1 (configuration not stated) | 14
102 | CCc1ccc(NC(=O)[C@H]2CCCN(c3nc4cccnc4n(Cc4ccccc4)c3=O)C2)cc1 | -14
